For 57 compounds, inhibition results are on record in PubChem BioAssay AID488896 (Broad Institute, 2010).

The structures appear in SMILES notation. The campaign covered roughly 320,000 compounds. About 3,100 (0.97%) were called active. Only a selection was taken, and actives are over-represented in it overall. Unmarked numbers belong to inactive results.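 How the source made its calls: active means mean replicate inhibition of at least 70% and a set share of replicates each scoring 70 or more; inconclusive means meets just one of the two criteria; inactive means fails both criteria.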

Chain of Scavenger receptor class B member 1 (Mus musculus) (Q61009 whole entry, looked up): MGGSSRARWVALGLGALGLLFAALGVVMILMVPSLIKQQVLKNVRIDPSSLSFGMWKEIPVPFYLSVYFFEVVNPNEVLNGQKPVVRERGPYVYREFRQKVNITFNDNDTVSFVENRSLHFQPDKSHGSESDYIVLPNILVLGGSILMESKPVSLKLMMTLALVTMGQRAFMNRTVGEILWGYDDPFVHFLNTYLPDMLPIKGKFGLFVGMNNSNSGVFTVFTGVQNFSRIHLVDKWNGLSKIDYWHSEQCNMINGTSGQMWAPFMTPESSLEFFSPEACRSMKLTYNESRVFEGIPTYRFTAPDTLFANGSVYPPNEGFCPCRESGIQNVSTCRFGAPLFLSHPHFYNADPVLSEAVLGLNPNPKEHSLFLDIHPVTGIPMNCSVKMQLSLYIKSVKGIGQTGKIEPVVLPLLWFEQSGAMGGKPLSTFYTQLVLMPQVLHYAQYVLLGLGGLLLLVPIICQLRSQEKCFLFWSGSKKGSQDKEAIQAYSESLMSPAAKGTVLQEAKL

This experiment concerns the target Scavenger receptor class B member 1 (Mus musculus) (UniProt Q61009). Put plainly: inhibitors of SR-BI mediated HDL lipid uptake, primary screen, ldlA[mSR-BI] cells, fluorescence, single point (AID 488896).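 Further: 0% = median of neutral control wells and 100% = median of positive control wells.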 Conditions: ldlA[mSR-BI] CHO cells, DiI-HDL uptake fluorescence, 3 h; at 12.5 µM; active compounds read high.
Turning to `COc1ccc(-n2c(SCC(=O)NCc3ccco3)nnc2-c2c[nH]c3ccccc23)cc1`, the inhibition was 71.4% (active).

`COc1ccc(C(=O)N(C)Cc2ccc(OC)c(OC)c2OC)cc1S(=O)(=O)N1CCOCC1`: the inhibition is -8.86%.

On to `COc1ccc2nc(NC(=O)c3ccc(Br)s3)sc2c1`, for which the inhibition is 55.7%. The result for `CCCCC(=O)Nc1ccccc1N1CCN(c2ccc(F)cc2)CC1` reads 34%; that for `CN(O)C(=S)c1ccccc1`, -24.5%; that for `N=C1c2ccccc2-c2ccccc21`, -9.24%. As to `CCOc1ccc(/C=C(/C#N)c2nnc(N3CCOCC3)n2-c2ccccc2)cc1OC`, the inhibition is -9.11%.

For `CC(C)CC(=O)N1CCN(Cc2cccc(Cl)c2)CC1`, the inhibition is -7.62%. Turning to `CC(C)(C)C(=O)Nc1cccc(-c2ccc[nH]2)n1`, the inhibition is -5.41%.

Turning to `O=C(NCC1CCCO1)c1cc2c([nH]c3ccccc32)c(-c2ccc(F)cc2)n1` (configuration not stated), the inhibition was 64.1%.

On to `O=C(c1ccc2c(c1)C(=O)N(Cc1ccncc1)C2=O)N1CCN(S(=O)(=O)c2ccc(OC(F)(F)F)cc2)CC1`, for which the inhibition is -23.1%. As to `CCOc1ccc(Nc2nc(Cl)nc(N3CCN(c4ccc(OC)cc4)CC3)n2)cc1`, the inhibition is 73.8% (active).

`O=C(NNC(=O)c1ccccc1O)c1ccccc1O`: the inhibition was 124% (active). Turning to `CC(=O)N1CCN(C(=O)Nc2cccc(C(F)(F)F)c2)CC1`, the inhibition is -9.59%.

Take `O=C(COC(=O)c1ccc(O)cc1O)NC(=O)c1ccccc1`: the inhibition is -38.7%. As to `COc1ccc(C(=O)NCCCN2CCOCC2)cc1Br`, the inhibition is -15.8%. The result for `O=C(Nc1cccc(S(=O)(=O)N2CCCCC2)c1)c1ccc2c(c1)OCO2` reads 8.54%; that for `CCOc1ccc(NC(=O)CN2CCN(CC(=O)Nc3ccc(OC)cc3)CC2)cc1`, 77.8% (active). `Cc1ccccc1OCC(=O)Nc1ccc(N2CCN(C(=O)C(C)C)CC2)c(Cl)c1`: the inhibition is 72% (active).

As to `COc1cccc(C(=O)Nc2nnc(S(=O)(=O)N3CCCCC3)s2)c1`, the inhibition was -13.3%. Consider `O=C1OC(Cc2ccccc2)C(c2ccccc2)C1=O` (configuration not stated), for which the inhibition is -5.71%. Take `COc1ccc(C(CNC(=O)c2ccc(S(=O)(=O)Nc3ccccc3C)cc2)N2CCOCC2)cc1` (configuration not stated): the inhibition was -2.84%. On to `O=C(CCCCCCCC(=O)N1CCCCC1)N1CCCCC1`, for which the inhibition was -7.35%. For `Cc1cc(C)cc(OCC(=O)Nc2ccc(N3CCOCC3)cc2N2CCOCC2)c1` the value was 45%; for `O=C(NCC1(N2CCCCC2)CCCCC1)c1cccc(S(=O)(=O)Nc2ccccc2Cl)c1`, -8.99%; for `CC/C(=C(/c1ccccc1)c1ccc(OCC[N+](C)(C)C)cc1)c1ccccc1`, -44.1%. On to `COc1cccc(/C=N/Nc2ccc(S(=O)(=O)Nc3ccccc3C(=O)O)cc2[N+](=O)[O-])c1O`, for which the inhibition is -4.5%.

Turning to `CCc1ccnc(NC(=O)Nc2ccc(OCc3ccccc3)cc2)c1`, the inhibition is 81.9% (active).

As to `O=C(Nc1ccc(S(=O)(=O)Nc2nccs2)cc1)c1cccc(S(=O)(=O)N2CCOCC2)c1`, the inhibition was -0.76%. The result for `O=C(Nc1ccccc1C(=O)O)c1cc(S(=O)(=O)N2CCCCC2)cs1` reads -2.98%. Take `C=C(C)CNc1cc(S(=O)(=O)N2CCOCC2)ccc1Oc1ccccc1`: the inhibition is 10.5%.

As for `COCC(=O)N(C)[C@H]1C[C@H]2c3cc(Oc4ccccc4C)ccc3CCN2C(=O)[C@H]1[C@H](C)O`, the inhibition was 5.04%.

Take `Cn1nc(-c2ccc(Cl)cc2)c2cc(C(=O)NCc3ccco3)sc21`: the inhibition is 90.1% (active). With `O=C(O)c1ccc(NN=CC2=C(N3CCOCC3)/C(=C/c3ccccc3)CC2)cc1`, the inhibition is -13%. For `CCN1/C(=C\c2ccc3ccccc3[n+]2CC)Sc2cc(C)ccc21` the value was 55.6%. Take `CN(C(=O)c1cccc(NC(=O)Cc2ccc(NC(=O)C3CCCN(C(=O)C4CC4)C3)cc2)c1)C1CC1` (configuration not stated): the inhibition is 70%. `COc1ccc(-c2nn(-c3ccccc3)cc2/C=N/Nc2ccccn2)cc1OC`: the inhibition was 50.1%.

With `O=C(NNc1c2ccccc2nc2ccccc12)c1cc2ccccc2cc1O`, the inhibition is 117% (active).

As for `COc1cccc(N(CC(=O)NC2CCCC2)C(=O)Cn2nnc(-c3ccc(C)cc3)n2)c1`, the inhibition was 73.6% (active).

For `Cc1ccc2c(O)c(Cc3ccccc3)c(=O)[nH]c2n1`, the inhibition is 7.66%. As to `COc1cccc(C(=O)N/N=C(\C)c2cccc(NC(=O)c3ccc(F)cc3)c2)c1OC`, the inhibition is 61%. Take `CCOc1cc(NC(=S)NCCCOC)c(OCC)cc1NC(=O)c1ccco1`: the inhibition is 28.5%.

Regarding `Cc1ccc(C(C)C)c(OCCSc2nc3ccccc3n2CC(=O)O)c1`, the inhibition is -2.24%. For `Cc1ccc(NC(=O)c2ccc(Cl)nc2)cc1S(=O)(=O)N1CCOCC1` the value was 74.1% (active); for `CC1CCCN(C(=O)Cn2c(=O)oc3cc(S(=O)(=O)N4CCCCC4C)ccc32)C1` (configuration not stated), -29.3%; for `O=C(Nc1c(Br)cc2c(c1Br)Cc1ccccc1-2)C(F)(F)F`, 23.8%.

For `CC(C)CN1CC(C)C(=O)N(c2ccccc2)C1=S` (configuration not stated), the inhibition is -3.77%. Regarding `Cc1c(Cl)c([N+](=O)[O-])nn1Cc1ccc(C(=O)N/N=C\c2cc(Cl)ccc2O)o1`, the inhibition is 129% (active). As to `CCOc1ccc(-n2c(O)c(/C=N/Nc3nnc(C)c(=O)[nH]3)c3ccccc3c2=O)cc1`, the inhibition was 108% (active). On to `O=C(Cc1ccc([N+](=O)[O-])cc1)NCCc1ccc2c(c1)OCO2`, for which the inhibition was 30.8%. With `Cc1cn(C2CC(O)C(CO)O2)c(=O)n(CCCc2ccccc2)c1=O` (configuration not stated), the inhibition is 2.76%. For the compound `Cc1ccc(C)c(N2CCN(C(=O)Cn3ncn4cccc4c3=O)CC2)c1`, the inhibition was 10.1%. For `O=[N+]([O-])c1ccc(C=NN=Cc2ccc([N+](=O)[O-])cc2)cc1` the value was 27%; for `COC[C@@H]1NS(=O)(=O)c2ccc(Br)cc2O[C@H]1c1ccccc1`, 5.43%; for `COc1ccc(-c2nc3c(s2)CCc2onc(-c4ccc(Br)cc4)c2-3)cc1`, 58.7%. As for `CCN1C[C@@H]2[C@@H]3C(=O)N(C)C(=O)[C@@H]3[C@](C)(C1=O)N2C(=O)c1ccccc1`, the inhibition was 27.8%. Regarding `COc1ccccc1C(=O)NC(=S)Nc1ccccc1N1CCCCC1`, the inhibition is 49.6%.
